Source: PubChem BioAssay (Tox21)
Records with an inconclusive call do not appear. The source made the active and inactive calls. Unless noted, the call rests on the fitted dose curve.

Key:
[1] = Nuclear factor erythroid 2-related factor 2/antioxidant responsive element (Nrf2/ARE) small molecule agonists: qHTS cell viability counter screen in human keratinocytes (AID 1919968; active means well fitted curve in the direction sought with a large enough effect in the repeat runs; an effect the other way counts as inactive or inconclusive; further: nearly all actives have a fitted effect of over 55% in size)
Method in brief: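 HaCaT ARE reporter line, 1,500 cells/well; 5 h settle, 37 C/5% CO2; cpd in DMSO pinned; 23 h exposure; CellTiter-Fluor, 1 h; fluorescence.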

[2] = Nuclear factor erythroid 2-related factor 2/antioxidant responsive element (Nrf2/ARE) small molecule agonists: luciferase reporter gene qHTS assay in human keratinocytes (AID 1919969); further: nearly all actives have a fitted effect of over 35% in size
[3] = target: Gonadotropin-releasing hormone receptor (Homo sapiens) (UniProt P30968); experiment: Human gonadotropin-releasing hormone receptor (GnRHR) small molecule agonists, calcium flux assay in GnRHR-HEK293 cells (AID 1920063); further: nearly all actives have a fitted effect of over 35% in size
Gonadotropin-releasing hormone receptor (Homo sapiens), sequence (P30968 whole entry, looked up): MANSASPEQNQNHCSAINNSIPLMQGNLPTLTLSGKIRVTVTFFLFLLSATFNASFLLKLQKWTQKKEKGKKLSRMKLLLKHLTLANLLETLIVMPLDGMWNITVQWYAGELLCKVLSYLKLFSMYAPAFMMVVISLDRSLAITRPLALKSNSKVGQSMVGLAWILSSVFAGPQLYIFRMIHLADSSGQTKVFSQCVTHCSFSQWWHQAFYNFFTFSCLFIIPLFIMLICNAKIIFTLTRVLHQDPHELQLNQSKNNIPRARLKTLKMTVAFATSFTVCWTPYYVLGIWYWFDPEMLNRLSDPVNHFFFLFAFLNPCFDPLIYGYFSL
Method in brief: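 GnRHR-HEK293, 1500 cells/well, 18 h 37 C/5% CO2; Ca dye 1 h 37 C; cpd pinned (DMSO), agonist mode; kinetic FL 480/540, 3 min, 1 s reads; 15 conc, n=3.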

[4] = target: KiSS-1 receptor (Homo sapiens) (UniProt Q969F8); experiment: Human kisspeptin (KISS1R) small molecule agonists, calcium flux assay in KISS1R-HEK293 cells (AID 1920064; active means well fitted curve in the direction sought with a large enough effect in the repeat runs; an effect the other way counts as inactive or inconclusive)
KiSS-1 receptor (Homo sapiens), sequence (Q969F8 whole entry, looked up): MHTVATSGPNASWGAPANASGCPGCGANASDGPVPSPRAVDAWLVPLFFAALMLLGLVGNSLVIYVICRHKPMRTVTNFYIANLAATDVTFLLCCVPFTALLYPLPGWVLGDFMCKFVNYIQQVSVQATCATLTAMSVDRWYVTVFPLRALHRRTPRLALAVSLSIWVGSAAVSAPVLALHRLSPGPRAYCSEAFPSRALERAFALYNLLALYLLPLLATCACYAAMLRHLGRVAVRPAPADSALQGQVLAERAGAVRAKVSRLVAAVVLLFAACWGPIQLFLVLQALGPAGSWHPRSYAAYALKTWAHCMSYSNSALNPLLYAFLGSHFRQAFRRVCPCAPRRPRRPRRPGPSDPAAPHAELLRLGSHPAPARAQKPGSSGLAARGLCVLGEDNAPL
Method in brief: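 Stable human KISS1R HEK293 line; 18 h plating, 37 C/5% CO2; calcium dye 1 h 37 C; compound pin transfer; kinetic fluorescence Ex/Em 480/540, 3 min.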

[5] = G protein-coupled receptor (GPCR) small molecule agonists, calcium flux assay: HEK293 wild type cell line counter screen (AID 1920065)
Method in brief: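 Kinetic fluorescence at Ex/Em 480/540, recorded every second over 3 min, served as the read-out after compound addition. Each compound was tested at 15 concentrations in triplicate on cells pre-loaded with calcium dye for 1 h.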

[6] = p53 small molecule agonists, cell-based qHTS assay with human liver microsomes: qHTS cell viability counter screen (AID 1963579); further: nearly all actives have a fitted effect of over 45% in size
Method in brief: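 p53RE-bla cells (4,000/well) were pre-incubated 5 h at 37 C, then given compounds in DMSO plus human liver microsomes (0.5 mg/mL final) and NADPH (0.5 mg/mL final) for 16 h at 37 C. Viability was read by CellTiter-Glo luminescence.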

[7] = p53 small molecule agonists, cell-based qHTS assay with rat liver microsomes: qHTS cell viability counter screen (AID 1963580); further: nearly all actives have a fitted effect of over 45% in size
Method in brief: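 HCT-116 p53RE-bla, 4,000 cells/well, 5 h pre-incubation; cpd + rat liver microsomes 0.5 mg/mL + NADPH 0.5 mg/mL (final); 16 h, 37 C; CellTiter-Glo, 30 min RT; luminescence.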

[8] = target: 5-hydroxytryptamine receptor 2A (Homo sapiens) (UniProt P28223); experiment: 5-hydroxytryptamine receptor 2A (HTR2A) small molecule agonists, cell-based qHTS assay (AID 1963587); further: nearly all actives have a fitted effect of over 30% in size
5-hydroxytryptamine receptor 2A (Homo sapiens), sequence (P28223 whole entry, looked up): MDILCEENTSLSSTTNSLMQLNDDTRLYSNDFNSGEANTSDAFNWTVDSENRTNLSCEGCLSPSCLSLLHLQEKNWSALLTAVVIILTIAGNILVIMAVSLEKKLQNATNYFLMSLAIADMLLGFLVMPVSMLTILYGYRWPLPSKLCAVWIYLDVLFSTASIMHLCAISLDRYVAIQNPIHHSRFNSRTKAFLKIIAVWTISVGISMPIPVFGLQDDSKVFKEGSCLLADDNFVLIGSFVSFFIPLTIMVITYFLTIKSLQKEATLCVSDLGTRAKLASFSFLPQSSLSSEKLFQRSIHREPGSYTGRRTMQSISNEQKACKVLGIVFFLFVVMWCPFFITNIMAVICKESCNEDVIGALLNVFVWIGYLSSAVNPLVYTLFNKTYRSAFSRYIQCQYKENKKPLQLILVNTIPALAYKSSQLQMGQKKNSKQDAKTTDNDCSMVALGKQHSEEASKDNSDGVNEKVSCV
Method in brief: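 Kinetic calcium-flux fluorescence (2 min, 1 sec intervals) after compound addition in agonist mode. HTR2A-CHO cells were cultured 18 h, then dye-loaded 1 h at 37 C.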

[9] = target: Muscarinic acetylcholine receptor M1 (Homo sapiens) (UniProt P11229); experiment: Cholinergic receptor muscarinic 1 (CHRM1) small molecule antagonists, cell-based qHTS assay (AID 1963588); further: nearly all actives have a fitted effect of over 40% in size
Muscarinic acetylcholine receptor M1 (Homo sapiens), sequence (P11229 whole entry, looked up): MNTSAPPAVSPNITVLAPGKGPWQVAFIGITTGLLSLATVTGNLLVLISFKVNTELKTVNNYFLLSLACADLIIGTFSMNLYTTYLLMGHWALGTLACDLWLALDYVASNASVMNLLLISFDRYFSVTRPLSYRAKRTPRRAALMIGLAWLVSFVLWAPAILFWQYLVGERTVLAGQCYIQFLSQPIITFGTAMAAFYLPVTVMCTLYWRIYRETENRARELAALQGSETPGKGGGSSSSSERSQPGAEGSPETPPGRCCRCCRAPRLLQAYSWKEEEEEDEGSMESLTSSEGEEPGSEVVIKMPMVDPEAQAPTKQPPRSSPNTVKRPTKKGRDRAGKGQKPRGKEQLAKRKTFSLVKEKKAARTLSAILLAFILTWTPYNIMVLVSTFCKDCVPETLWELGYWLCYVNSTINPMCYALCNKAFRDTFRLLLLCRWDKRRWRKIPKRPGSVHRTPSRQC
Method in brief: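 CHRM1-CHO calcium-flux assay, antagonist mode. Cells were seeded 18 h, dye-loaded 1 h at 37 C and given compound for 5 min at RT, then acetylcholine was added at 50nM. FDSS fluorescence was read 3 min; 15 concentrations, three runs.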

[10] = target: Muscarinic acetylcholine receptor M1 (Homo sapiens) (UniProt P11229); experiment: Cholinergic receptor muscarinic 1 (CHRM1) small molecule agonists, cell-based qHTS assay (AID 1963589); further: nearly all actives have a fitted effect of over 35% in size
Method in brief: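 Human M1 in stable CHO line; 18 h plating, 1 h dye load 37 C; cpd added (agonist mode); Ca2+ fluorescence kinetic read, 1 s intervals; 15 conc, 3 runs.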

[11] = cAMP Responsive Elements (CRE) small molecule agonists, cell-based qHTS assay (AID 1963590)
Method in brief: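 HEK 293T CRE-bla, 2,000 cells/well, 18 h preincubation 37 C/5% CO2; cpds (DMSO) pinned, 3 h; LiveBLAzer B/G FRET substrate, 2 h RT.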

[12] = cAMP Responsive Elements (CRE) small molecule antagonists, cell-based qHTS assay (AID 1963591; active means well fitted inhibition curve with a large enough effect in the signal ratio in the repeat runs, not every such curve was filed as active; the % refers to the signal ratio)
Method in brief: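 Beta-lactamase reporter read by FRET substrate (LiveBLAzer B/G) after 2 h at room temperature. CRE-bla HEK293T cells had received compound plus 0.25 uM (final) NKH477 for 3 h at 37 °C.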

[13] = target: Beta-2 adrenergic receptor (Homo sapiens) (UniProt P07550); experiment: Adrenergic beta2 receptor (ADRB2) small molecule antagonists, cell-based qHTS assay (AID 1963592); further: series mostly up to about 92 µM; nearly all actives have a fitted effect of over 50% in size
Beta-2 adrenergic receptor (Homo sapiens), sequence (P07550 whole entry, looked up): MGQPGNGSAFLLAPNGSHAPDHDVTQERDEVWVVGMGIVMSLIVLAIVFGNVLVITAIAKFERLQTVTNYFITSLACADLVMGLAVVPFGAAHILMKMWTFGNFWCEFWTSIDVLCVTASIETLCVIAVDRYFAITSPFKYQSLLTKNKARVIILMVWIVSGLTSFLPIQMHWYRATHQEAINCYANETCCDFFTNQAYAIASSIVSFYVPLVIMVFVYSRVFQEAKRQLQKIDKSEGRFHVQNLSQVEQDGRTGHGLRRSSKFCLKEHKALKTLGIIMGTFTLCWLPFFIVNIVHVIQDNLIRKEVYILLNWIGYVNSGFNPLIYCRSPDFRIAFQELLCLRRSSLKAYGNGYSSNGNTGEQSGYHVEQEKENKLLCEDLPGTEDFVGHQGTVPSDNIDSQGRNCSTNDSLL
Method in brief: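 Cells (CHO, stable ADRB2 overexpression) incubated 18-20hr at 37C; compounds added from DMSO; agonist mix (1nM isoproterenol, 100uM IBMX, 25uM Ro-20-1724) added; 0.5hr RT; d2-cAMP and anti-cAMP-cryptate added; 1hr RT; 665/615 nm read.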

[14] = target: Beta-2 adrenergic receptor (Homo sapiens) (UniProt P07550); experiment: Adrenergic beta2 receptor (ADRB2) small molecule agonists, cell-based qHTS assay (AID 1963593);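 further: CHO cells stably overexpressing human ADRB2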
Method in brief: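 CHO cells stably over-expressing ADRB2 were plated overnight at 37C, then dosed with compounds plus a stimulation mix containing 100uM IBMX and 25uM Ro-20-1724 for 0.5hr at room temperature. cAMP was measured by HTRF competition, 1hr.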

[15] = target: D(2) dopamine receptor (Homo sapiens) (UniProt P14416); experiment: Dopamine D2 receptor (DRD2) small molecule agonists, cell-based qHTS assay (AID 1963594); further: nearly all actives have a fitted effect of over 35% in size
D(2) dopamine receptor (Homo sapiens), sequence (P14416 whole entry, looked up): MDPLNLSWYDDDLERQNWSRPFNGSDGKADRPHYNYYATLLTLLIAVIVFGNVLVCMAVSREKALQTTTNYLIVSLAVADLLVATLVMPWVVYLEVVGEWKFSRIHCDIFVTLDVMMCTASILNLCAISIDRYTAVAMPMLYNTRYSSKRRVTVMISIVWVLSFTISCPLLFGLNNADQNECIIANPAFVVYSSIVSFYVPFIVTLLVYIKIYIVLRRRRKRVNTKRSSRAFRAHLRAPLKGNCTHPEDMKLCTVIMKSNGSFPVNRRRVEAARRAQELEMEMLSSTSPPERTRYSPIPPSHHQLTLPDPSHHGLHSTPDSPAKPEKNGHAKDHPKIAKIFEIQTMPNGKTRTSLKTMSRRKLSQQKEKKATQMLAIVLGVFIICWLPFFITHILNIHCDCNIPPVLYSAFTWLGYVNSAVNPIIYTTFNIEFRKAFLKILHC
Method in brief: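 cAMP accumulation in DRD2-HEK293 cells measured by HTRF after 1 h detection; compounds added 10 min before NKH477 (200nM […]) forskolin-analogue stimulation, 30 min at room temperature, with Ro20-1724 present at 0.1 mM final.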

[16] = target: D(2) dopamine receptor (Homo sapiens) (UniProt P14416); experiment: Dopamine D2 receptor (DRD2) small molecule antagonists, cell-based qHTS assay (AID 1963595; active means well fitted inhibition curve with a large enough effect in the signal ratio in the repeat runs, with a control signal flat; the % refers to the signal ratio)
Method in brief: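 Stable D2 receptor HEK293 line, 24 h after seeding. Compound preincubated 10 min, then quinpirole (12 nM) with forskolin analogue NKH477 (200 nM), 30 min, room temperature. Detection by time-resolved FRET of cAMP.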

[17] = target: 5-hydroxytryptamine receptor 2A (Homo sapiens) (UniProt P28223); experiment: 5-hydroxytryptamine receptor 2A (HTR2A) small molecule antagonists, cell-based qHTS assay (AID 1963586); further: nearly all actives have a fitted effect of over 45% in size
Method in brief: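 Antagonist-mode intracellular calcium assay: DOI (4 nM) added after 5 min compound pre-incubation at room temperature to dye-loaded HTR2A-CHO cells. Fluorescence followed for 3 min, sampled every second.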

[18] = p53 small molecule agonists, cell-based qHTS assay: qHTS cell viability counter screen (AID 1963581); further: nearly all actives have a fitted effect of over 45% in size
Method in brief: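 HCT-116 p53RE-bla cells, 4,000/well, plated 5 h before compound pin transfer; 16 h at 37 C; bla substrate 2 h RT; then CellTiter-Glo, 30 min RT, luminescence.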
On the % scale 0 is the no-effect control and ±100 the full control effect.

N=C(N)N1CCc2ccccc2C1
inactive: activity change, negative = cytotoxicity [1] 2.9% [at 8.39 µM] | activity, positive = activation [2] -4.04% [at 8.39 µM] | activity change [3] 0.504% [at 5.22 µM, active compounds read high] | activation [4] -0.218% [at 6.97 µM] | activation [5] -0.314% [at 5.23 µM] | activity change, negative = cytotoxicity [6] -1.79% [at 5.99 µM] | activity change, negative = cytotoxicity [7] 0.465% [at 5.99 µM] | activation [8] -10.3% [at 7.02 µM] | activity, negative = inhibition [9] -1.92% [at 5.58 µM] | activation [10] 0.312% [at 6.97 µM] | activation [11] 0.166% [at 8.39 µM] | activity change, negative = inhibition [12] -2.28% [at 8.39 µM] | activity change, negative = inhibition [13] -8.55% [at 8.39 µM] | activation [14] 9.27% [at 8.39 µM] | activation [15] 22% [at 8.39 µM] | activity change, negative = inhibition [16] 16.9% [at 8.38 µM]

C=CC(=O)N1CCOCC1
inactive: Potency [1] | Potency [2] | Potency [3] | Potency [4] | Potency [5] | Potency [6] | Potency [7] | Potency [17] | Potency [9] | Potency [10] | Potency [11] | Potency [12] | Potency [13] | Potency [14] | Potency [15] | Potency [16]

Cc1cccc(C)c1NC(=O)CN(CC(=O)O)CC(=O)O
inactive: Potency [1] | Potency [2] | Potency [3] | Potency [4] | Potency [5] | Potency [6] | Potency [18] | Potency [17] | Potency [8] | Potency [9] | Potency [10] | Potency [11] | Potency [12] | Potency [13] | Potency [15] | Potency [16]

CCCCCCCCCCO[C@@H]1O[C@H](CO)[C@@H](O)[C@H](O)[C@H]1O
inactive: Potency [1] | Potency [2] | Potency [3] | Potency [4] | Potency [5] | Potency [6] | Potency [7] | Potency [9] | Potency [10] | Potency [12] | Potency [13] | Potency [16]

CC1=NN(c2cccc(S(=O)(=O)O)c2)C(=O)C1
inactive: Potency [1] | Potency [2] | Potency [3] | Potency [4] | Potency [5] | Potency [6] | Potency [18] | Potency [17] | Potency [8] | Potency [10] | Potency [11] | Potency [12] | Potency [13] | Potency [14] | Potency [15]

CCOc1ccc2[nH]cc(C(=O)NCc3ccccc3)c(=O)c2n1
inactive: Potency [1] | Potency [2] | Potency [3] | Potency [4] | Potency [5] | Potency [6] | Potency [18] | Potency [17] | Potency [8] | Potency [9] | Potency [10] | Potency [13] | Potency [14] | Potency [15]

CCOc1ccc(NC(=O)CC(C)=O)cc1
inactive: Potency [1] | Potency [2] | Potency [3] | Potency [4] | Potency [5] | Potency [6] | Potency [18] | Potency [17] | Potency [9] | Potency [11] | Potency [13] | Potency [15] | Potency [16]

CCCCNc1ccc(C(=O)OCCOCCOCCOCCOCCOCCOCCOCCOCCOC)cc1
inactive: Potency [1] | Potency [2] | Potency [3] | Potency [4] | Potency [5] | Potency [6] | Potency [7] | Potency [17] | Potency [9] | Potency [10] | Potency [11] | Potency [12] | Potency [13] | Potency [14] | Potency [15] | Potency [16]

FC(F)(Cl)C(F)(Cl)Cl
inactive: Potency [1] | Potency [2] | Potency [3] | Potency [4] | Potency [5] | Potency [6] | Potency [18] | Potency [17] | Potency [8] | Potency [9] | Potency [10] | Potency [11] | Potency [12] | Potency [13] | Potency [15] | Potency [16]

C[C@@H](Oc1ccc(CNC(=O)c2cccnc2Oc2ccc3c(c2)OCO3)c(F)c1)C(=O)O
inactive: Potency [1] | Potency [2] | Potency [3] | Potency [4] | Potency [5] | Potency [6] | Potency [7] | Potency [8] | Potency [9] | Potency [10] | Potency [11] | Potency [13] | Potency [15] | Potency [16]

O=C(O)c1ccc2cc(C(=O)O)ccc2c1
inactive: Potency [1] | Potency [2] | Potency [3] | Potency [4] | Potency [5] | Potency [6] | Potency [18] | Potency [8] | Potency [9] | Potency [10] | Potency [12] | Potency [13] | Potency [14] | Potency [15] | Potency [16]

CC1=C(C(=O)O)N2C(=O)[C@@H](NC(=O)[C@H](N)C3=CCC=CC3)[C@H]2SC1
inactive: Potency [1] | Potency [2] | Potency [3] | Potency [4] | Potency [5] | Potency [6] | Potency [18] | Potency [17] | Potency [8] | Potency [9] | Potency [10] | Potency [11] | Potency [13] | Potency [14]
